Test systems include HCT-15 colon; HT29 colon; SNB-75 CNS; SNB-19 CNS; U251 CNS; PC-3 prostate; SK-MEL-5 melanoma; UACC-62 melanoma; LOX IMVI melanoma; SK-MEL-28 melanoma; SK-MEL-2 melanoma; EKVX NSCLC; SN12C renal; UO-31 renal; TK-10 renal; ACHN renal; CAKI-1 renal; A498 renal; CCRF-CEM leukemia; MOLT-4 leukemia.
Holding throughout (experiment): NCI-60 one-dose screen, 48 h (100 = growth as untreated, 0 = no growth, -100 = all killed)
What all share (details): 10 µM unless noted

Each structure is given as a SMILES string. This is part of a sample that, as a whole, favours compounds with a hit. Of some 83,000 tested, about 20% had one in any assay.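 Compound tested at a single concentration for 48 hours in 96-well plates; a percent growth value below 10 was scored as active.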 A number with no mark means an inactive call. The source made the active and inactive calls.

On to `COc1ccc(/C(C)=C(\c2ccc(Cl)cc2)c2ccc(OCCN3CCCCC3)cc2)cc1F`, for which the growth in the assay on HCT-15 colon was 0.563% (active); in the assay on HT29 colon, 4.57% (active); in the assay on SNB-75 CNS, 65%; in the assay on SNB-19 CNS, 58.3%; in the assay on U251 CNS it was 34.1%; in the assay with PC-3 prostate, 28%. Further, the growth was 57.1% in the assay on SK-MEL-5 melanoma; -33% (active) in the assay with UACC-62 melanoma; -73.1% (active) with LOX IMVI melanoma; -21.3% (active) with SK-MEL-28 melanoma; 64.1% with SK-MEL-2 melanoma; 47.7% with EKVX NSCLC. The growth in the assay with SN12C renal is 47.4%; with UO-31 renal, 11.6%; in the assay with TK-10 renal, 68.7%; with ACHN renal it was 59.2%; in the assay with CAKI-1 renal, 17.8%; in the assay with A498 renal, 76%. In addition, the growth in the assay on CCRF-CEM leukemia was 31%; in the assay on MOLT-4 leukemia it was 23.8%.

In the case of `O=C(NCOC(O)C(Cl)(Cl)Cl)NCOC(O)C(Cl)(Cl)Cl` (stereo not given), the growth was 95.8% in the assay with HCT-15 colon; 94.4% in the assay on HT29 colon; 85.6% in the assay with SNB-75 CNS; 98.4% in the assay with SNB-19 CNS; 102% in the assay on U251 CNS; 95.6% in the assay on PC-3 prostate. The growth was 102% with SK-MEL-5 melanoma; 98.8% with UACC-62 melanoma; 97.7% in the assay on LOX IMVI melanoma; 92.8% in the assay with SK-MEL-28 melanoma; 89.7% with SK-MEL-2 melanoma; 107% in the assay on EKVX NSCLC. For the same molecule, the growth in the assay with SN12C renal is 97.8%; in the assay on UO-31 renal, 78.4%; in the assay on TK-10 renal, 100%; in the assay on ACHN renal, 92.8%; in the assay on CAKI-1 renal, 95.9%; with A498 renal it was 77.1%. The growth in the assay with CCRF-CEM leukemia was 105%; with MOLT-4 leukemia, 98.9%.

On to `CN(CCC(=O)/C(=C\c1ccccc1)c1ccc(Cl)cc1)Cc1ccccc1`, for which the growth was 2.09% (active) in the assay on HCT-15 colon; 9.63% (active) in the assay with HT29 colon; 60.3% in the assay on SNB-75 CNS; 23% in the assay with SNB-19 CNS; -10.3% (active) in the assay on U251 CNS; 45% in the assay with PC-3 prostate. For the same molecule, the growth in the assay with SK-MEL-5 melanoma is 58.7%; in the assay with UACC-62 melanoma, -36.6% (active); in the assay with LOX IMVI melanoma it was -58.3% (active); with SK-MEL-28 melanoma, 9.17% (active); in the assay with SK-MEL-2 melanoma it was 58.4%; in the assay on EKVX NSCLC it was 86.8%. In addition, the growth is -9.91% (active) in the assay with SN12C renal; -40.9% (active) in the assay on UO-31 renal; 51.8% with TK-10 renal; -43.3% (active) with ACHN renal; 22.5% in the assay with CAKI-1 renal; 46.1% in the assay on A498 renal. Besides, the figures for the growth in the assay on CCRF-CEM leukemia and with MOLT-4 leukemia were -7.82% (active) and 6.05% (active), respectively.

`C=C(C)[C@@H]1CC[C@]2(C(=O)NCC(=O)O)CC[C@]3(C)[C@H](CC[C@@H]4[C@@]5(C)Cc6c([nH]c7ccccc67)C(C)(C)[C@@H]5CC[C@]43C)[C@@H]12`: the growth with HCT-15 colon was 77.5%; in the assay on HT29 colon it was 88.2%; in the assay on SNB-75 CNS, 64.2%; with SNB-19 CNS, 71.2%; with U251 CNS it was 61.8%; in the assay on PC-3 prostate, 72.6%. Further, the growth in the assay with SK-MEL-5 melanoma was 103%; with UACC-62 melanoma, 79.7%; with LOX IMVI melanoma, 99.1%; in the assay on SK-MEL-28 melanoma, 92.7%; in the assay with SK-MEL-2 melanoma, 92.4%; with EKVX NSCLC, 84.7%. Besides, the growth in the assay with SN12C renal was 72.2%; in the assay on UO-31 renal, 55.4%; in the assay with TK-10 renal it was 103%; with ACHN renal it was 87.4%; in the assay on CAKI-1 renal it was 78.5%; with A498 renal, 77.2%. For the same molecule, the values for the growth with CCRF-CEM leukemia and with MOLT-4 leukemia were 72.8% and 78.4%, respectively.

In the case of `Cc1cc(C)on1`, the growth in the assay with HCT-15 colon is 105%; in the assay on HT29 colon, 107%; in the assay on SNB-75 CNS it was 101%; with SNB-19 CNS, 102%; in the assay with U251 CNS, 98.9%; in the assay on PC-3 prostate, 89.9%. In addition, the growth with SK-MEL-5 melanoma was 99.6%; in the assay with UACC-62 melanoma it was 110%; in the assay with LOX IMVI melanoma, 102%; in the assay on SK-MEL-28 melanoma it was 101%; with SK-MEL-2 melanoma, 99.6%; in the assay with EKVX NSCLC, 99.2%. Also, the growth in the assay with SN12C renal was 99.6%; with UO-31 renal, 84.5%; in the assay with TK-10 renal, 103%; in the assay with ACHN renal it was 104%; in the assay with CAKI-1 renal it was 98.4%; in the assay with A498 renal, 121%. The growth in the assay with CCRF-CEM leukemia is 96%; with MOLT-4 leukemia, 92.3%.

Turning to `c1ccc2c(c1)ncn2-c1nc2ccccc2n2c1nc1ccccc12`, the growth with HCT-15 colon is 43.1%; in the assay with HT29 colon it was 40.9%; in the assay on SNB-75 CNS, 81.3%; in the assay with SNB-19 CNS, 86.8%; with U251 CNS, 87.6%; in the assay on PC-3 prostate, 72.4%. Also, the growth in the assay on SK-MEL-5 melanoma is 55.8%; in the assay with UACC-62 melanoma it was 77.3%; with LOX IMVI melanoma it was 79.1%; in the assay on SK-MEL-28 melanoma it was 107%; in the assay with SK-MEL-2 melanoma, 104%; in the assay on EKVX NSCLC, 61.8%. The growth with SN12C renal was 85.9%; in the assay with UO-31 renal, 48%; in the assay on TK-10 renal, 79.6%; with ACHN renal, 63.1%; with CAKI-1 renal it was 62.3%; with A498 renal, 82.4%. The results for the growth with CCRF-CEM leukemia and in the assay with MOLT-4 leukemia were 80.6% and 80.3%, respectively.

As to `COc1cc(C(=O)/C=C/c2c(C(F)(F)F)nc3ccccn23)cc(OC)c1OC`, the growth is -44.2% (active) in the assay on HCT-15 colon; -56.5% (active) in the assay with HT29 colon; 1.22% (active) with SNB-75 CNS; 14.6% with SNB-19 CNS; -60.2% (active) in the assay on U251 CNS; 7.45% (active) in the assay with PC-3 prostate. Moreover, the growth with SK-MEL-5 melanoma is -95.2% (active); in the assay on UACC-62 melanoma, -75.6% (active); in the assay with LOX IMVI melanoma it was -79.8% (active); in the assay with SK-MEL-28 melanoma, -65.2% (active); with SK-MEL-2 melanoma, -49.3% (active); with EKVX NSCLC it was -0.4% (active). For the same molecule, the growth in the assay with SN12C renal is 3.89% (active); in the assay with UO-31 renal, -71.1% (active); with TK-10 renal, 11.2%; in the assay with ACHN renal, -78.7% (active); in the assay on CAKI-1 renal it was -25.5% (active); in the assay on A498 renal, 8.53% (active). For the same molecule, the growth is 5.58% (active) in the assay on CCRF-CEM leukemia and 4.22% (active) with MOLT-4 leukemia.

Values taken from PubChem BioAssay (NCI).
